Rows were chosen to be rich in hits. Some 9.3% of all compounds tested hit in one or more screens of this group.
Rab9 prom act – qHTS Assay for Rab9 Promoter Activators; Potency, µM (titrated, usually from 9.22 µM), for inactives: top-dose activation, negative = inhibition, hits mostly activators; Huh7 Rab9 promoter-luciferase reporter, luminescence, 24 h; hit rate 2.8% among 320,000; also: % of control where 0% means no effect; nearly all actives have a fitted effect of over 60% in size
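Cells were plated at 1500 per well in reduced-serum medium with 10% FBS and left 2 h. Compound in DMSO was then added for 24 h at 37 °C. Reporter signal was read by luminescence after 10 min with luciferase detection reagent.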
ELG1 genotoxic – qHTS screen for small molecules that induce genotoxicity in human embryonic kidney (HEK293T) cells expressing luciferase-tagged ELG1 | HEK293T ELG1-luciferase reporter, luminescence, 16 h | Potency, µM (highest dose often 46 µM), without a hit: at the highest dose activity change, positive = activation, hits mostly activators | hit rate 1.3% among 330,000; also: % of control where 0% means no effect; nearly all actives have a fitted effect of over 60% in size
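Step 1: seed 2,000 HEK293T ELG1-luciferase cells per well. Step 2: add compound or DMSO, incubate 16 hr at 37 °C. Step 3: ONE-Glo, 30 min at room temperature, read luminescence.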
ELG1 DNA repair – qHTS screen for small molecules that inhibit ELG1-dependent DNA repair in human embryonic kidney (HEK293T) cells expressing luciferase-tagged ELG1; HEK293T ELG1-luciferase reporter, luminescence, 16 h; DNA damage induced by 5-fluorouridine; Potency, µM (highest dose often 46.1 µM), inactives show top-dose activity change, negative = inhibition, hits mostly inhibitors; hit rate 2.3% among 330,000; AID 504467, 2011; also: % is scaled to controls: 0 for no effect and ±100 for the full control effect; nearly all actives have a fitted effect of over 55% in size
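DMSO vehicle served as the neutral condition. Each well held 2,000 cells given 5-fluorouridine plus compound; after 16 hr at 37 °C/5% CO2, ONE-Glo was added and luciferase measured 30 min later.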
SMN2 splice up – qHTS Assay for Enhancers of SMN2 Splice Variant Expression | HEK293 SMN2-luciferase splicing reporter, luminescence, 30-36 h | Potency, µM (top dose mostly 46.1 µM), without a hit: top-dose activity change, positive = activation, actives largely listed as activators | hit rate 2.8% among 210,000; also: % of control where 0% means no effect; nearly all actives have a fitted effect of over 55% in size
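qHTS luciferase splicing reporter: luminescence rises when SMN2 exon 7 is included in transfected HEK293 cells. Compound exposure lasted 30-36 h at 37C, with 4.5 mM final sodium butyrate as control, followed by a ONE-Glo read.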
FLuc modulator – qHTS profiling assay for firefly luciferase inhibitor/activator using purifed enzyme and Km concentrations of substrates (counterscreen for miR-21 project) | Potency, µM (series often up to 57.5 µM), without a hit: at the highest dose activity change, negative = inhibition, actives largely listed as inhibitors | Luciferin 4-monooxygenase (Photinus pyralis), P08659 | hit rate 6.9% among 360,000 | purified FLuc, Km substrates, luminescence inhibition | AID 588342, 2011;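 also: plate controls were vehicle for no effect and reference inhibitor for full effect; nearly all actives have a fitted effect of over 55% in size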
Target sequence (P08659 whole entry, looked up): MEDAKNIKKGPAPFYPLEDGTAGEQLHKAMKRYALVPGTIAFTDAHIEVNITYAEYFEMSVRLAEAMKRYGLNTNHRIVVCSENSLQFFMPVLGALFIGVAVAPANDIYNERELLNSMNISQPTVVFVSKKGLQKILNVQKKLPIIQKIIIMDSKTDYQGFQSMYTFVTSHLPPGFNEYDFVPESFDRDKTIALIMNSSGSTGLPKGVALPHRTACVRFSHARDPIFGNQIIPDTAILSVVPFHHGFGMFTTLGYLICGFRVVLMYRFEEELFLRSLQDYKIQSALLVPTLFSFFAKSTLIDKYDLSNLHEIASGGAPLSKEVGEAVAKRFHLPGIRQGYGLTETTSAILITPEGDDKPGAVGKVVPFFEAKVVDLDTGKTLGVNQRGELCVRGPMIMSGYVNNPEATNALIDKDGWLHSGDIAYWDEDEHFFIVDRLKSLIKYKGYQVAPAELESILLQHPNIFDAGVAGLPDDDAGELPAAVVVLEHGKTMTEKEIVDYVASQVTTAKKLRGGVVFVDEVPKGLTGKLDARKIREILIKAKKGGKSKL
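Purified P. pyralis luciferase (10nM final) with 10uM D-luciferin and 10uM ATP (Km levels) in 50mM Tris acetate pH 7.5, 10mM Mg acetate, 0.01% Tween-20, 0.05% BSA; qHTS 6-point titration, ~60 µM downward; luminescence read.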
NPC1 promoter act – qHTS Assay for NPC1 Promoter Activators | Huh7 NPC1 promoter luciferase reporter, 24 h | Potency, µM (highest dose often 9.22 µM), for the others: top-dose activation, hits mostly activators | hit rate 2.4% among 320,000; also: % of control where 0% means no effect; nearly all actives have a fitted effect of over 60% in size
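NPC1 promoter–luciferase Huh7 cells; 24 h compound; luminescence.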
Starred values were filed as active, the others as inactive; u = inconclusive; x = no result given; [ ] = another dose, or the depositor's remark. Calls follow the shape of the dose curve; as a rule, active = well fitted curve in the direction sought with a large enough effect; inconclusive = small, poorly fitted or top-dose-only effect, or another doubt; inactive = no such curve, though single readings can be large; an effect the other way counts as inactive or inconclusive. Potency is read from the fitted curve at half-maximal effect.

SMILES	Rab9 prom act	ELG1 genotoxic	ELG1 DNA repair	SMN2 splice up	FLuc modulator	NPC1 promoter act
Cc1ccc2c(CC(=O)Nc3sccc3C(N)=O)coc2c1	2.8µM*	u	u	u	11µM*	2µM*
Nc1c(-c2cccc(Cl)c2)cnn1-c1cccc(C(F)(F)F)c1	9%	-3%	0%	-27%	u	2%
Cc1ccn2cc(-c3cccc(NC(=O)C(C)C)c3)nc2c1	u	u	u	14µM*	6µM*	25%
O=C(CCC(=O)Nc1ccc(Br)cc1)N/N=C/c1cc([N+](=O)[O-])ccc1O	2%	5%	9.2µM*	-8%	u	-2%
O=C(O)c1ccc(NC(=O)C2CC=CCC2C(=O)O)cc1 (centres undefined)	-1%	1%	-1%	7%	2%	-2%
O=C(N/N=C/c1cc2c(cc1Br)OCO2)c1c[nH]c2ccccc12	2.5µM*	8%	-2%	11µM*	9.5µM*	2.5µM*
C=C1SC(Nc2c(C)cccc2C)=NC12CCCCC2	-8%	-13%	-1%	x	1%	-9%
O=C(OCc1nnc(-c2ccccc2)o1)c1ccc(CO)cc1	0%	1%	12%	7%	-2%	-5%
COc1ccc(Oc2ccc(C(F)(F)F)cc2N)cc1	u	11%	19%	x	17µM*	17%
COc1ccc(S(=O)(=O)N2CCOC23CCN(S(=O)(=O)c2ccc(Cl)cc2)CC3)cc1	-2%	6%	-9%	x	4%	-2%
COc1ccc(-n2c(O)c(C=Nc3ccccc3)c3ccccc3c2=O)cc1	-9%	u	4%	-3%	0%	-2%
O=C(CN1C(=O)CC(c2ccco2)Sc2ccccc21)Nc1ccc(C(F)(F)F)cc1 (centres undefined)	x	x	x	-5%	-7%	x
Nc1nc(-c2ccc(Br)cc2)cs1	u	u	u	u	19µM*	u
C/C(=N\NC(=S)NCc1ccccc1)c1ccccc1	3%	8%	u	9%	u	1%
COc1ccc(CCN2CC3=C(C2=O)C(c2ccccc2)NC(=O)N3C)cc1OC (centres undefined)	5%	0%	5%	18%	1%	-3%
C(=N\Nc1ccc(-n2ccnc2)nn1)/c1ccccc1	-5%	17%	0%	23%	-7%	10%
CN(C)/C=N/c1c(C#N)cnn1-c1nc2ccccc2s1	0.13µM*	13%	u	-10%	-8%	0.11µM*
Nc1ccc(Oc2cc(N)cc(Oc3ccccc3)c2)cc1	u	u	u	x	6µM*	2µM*
O=C(OCCOc1cccc(Cl)c1)C1CCN(S(=O)(=O)c2ccccc2)CC1	0%	3%	5%	x	-2%	-4%
Cc1ccc2c(c1)C(c1ccccc1)N(C(=O)c1ccccc1[N+](=O)[O-])CC(=O)N2 (centres undefined)	-6%	-4%	21µM*	x	-2%	-1%
CCOC(=O)c1cnn(-c2ccc(C(F)(F)F)cn2)c1N	u	u	u	u	11µM*	u
O=C(CCc1ccccc1)Nc1ccc(F)cc1F	u	u	u	14%	u	27%
O=C(N/N=C\c1ccccn1)C1COc2cc3ccccc3cc2O1 (centres undefined)	u	-3%	12%	x	-10%	-4%
O=C(Nc1ccc(CN2CCS(=O)(=O)CC2)cc1)c1ccc(F)cc1	-2%	-2%	u	x	-1%	1%
CCOC(=O)c1[nH]c2ccc(OC)cc2c1C	u	u	u	4%	13µM*	u
SMILES	Rab9 prom act	ELG1 genotoxic	ELG1 DNA repair	SMN2 splice up	FLuc modulator	NPC1 promoter act
O=C1OC(Nc2nccs2)c2ccccc21 (centres undefined)	-3%	0%	1%	17%	2%	u
Cc1ccc(C(=O)NC2CCCCCC2)cc1S(=O)(=O)N1CCOCC1	29%	u	u	x	-19%	u
Cc1ccc(S(=O)(=O)N(CC(=O)N=Nc2c(O)[nH]c3ccccc23)c2cccc(C)c2)cc1	-5%	-12%	21µM*	-3%	-1%	-4%
CCOC(=O)c1ccc(-c2ccc(/C=C(\C#N)c3nc4ccc(C)cc4[nH]3)o2)cc1	x	x	x	-4%	-12%	x
Cc1ccc(NC(=O)COC(=O)c2ccco2)cc1	-1%	4%	2%	x	17µM*	-2%
COc1ccccc1NC(=O)Nc1ccc(N2CCOCC2)cc1	u	u	u	112%	17µM*	u
Cc1cccn2c(N)c(-c3ccccc3)nc12	3.5µM*	u	u	27%	11µM*	u
COc1ccc(/C(O)=C2/C(=O)C(=O)N(CC3CCCO3)C2c2ccc(O)c(OC)c2)cc1 (centres undefined)	1%	-2%	13%	8%	3%	-2%
C=CCn1cc(/C=N/NC(=O)COc2cccc3cccnc23)c2ccccc21	1%	2%	-39%	12%	u	0%
CCOC(=O)/C(C#N)=C\c1ccc(N2CCN(C)CC2)cc1	-3%	4%	20%	1%	12µM*	-1%
CC1CN(C(=O)c2c([N+](=O)[O-])cnn2C)CC(C)O1 (centres undefined)	-14%	1%	-2%	-4%	7%	1%
COCCNC(=O)/C(C#N)=C/c1cccc(/C=C(\C#N)C(=O)NCCOC)c1	0%	-21%	21µM*	u	u	-3%
Cc1ccc(CS(=O)(=O)c2ccc(C(=O)N3CCN(c4ccccn4)CC3)cc2[N+](=O)[O-])cc1	-16%	-14%	15µM*	-42%	2%	-9%
Cc1ccc(NC(=O)CCC(=O)N/N=C/c2ccc(O)cc2O)cc1	-8%	5%	18µM*	x	-3%	-6%
Brc1ccccc1-c1nc2c3ccccc3ncn2n1	3.2µM*	13%	u	x	u	u
CS(=O)(=O)N1N=C(c2ccccc2)CC1c1cccs1 (centres undefined)	3%	2%	24%	-3%	-3%	16%
OCCNCCCCOc1ccc(OCc2ccccc2)cc1	3.5µM*	u	u	16µM*	11µM*	u
O=c1c2sccc2nc(SCc2cc(=O)n3ccccc3n2)n1Cc1ccccn1	4µM*	u	u	13µM*	-3%	u
CC(=O)NS(=O)(=O)c1ccc(NC(=O)c2oc3c(Cl)cccc3c2C)cc1	2%	-1%	-4%	x	13µM*	-1%
C/C(=N\NC(=O)c1cc(-c2cccnc2)nc2ccccc12)c1ccccc1O	-33%	u	u	-82%	u	-36%

Screening results deposited in PubChem BioAssay by National Center for Advancing Translational Sciences (NCATS).
